The values below come from PubChem BioAssay (NCI).

The nature of test [1]: NCI Yeast Anticancer Drug Screen. Data for the rad50 strain (AID 155).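 Further: 0% = growth of vehicle-only cultures of the same strain.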 Conditions: S. cerevisiae rad50 strain growth inhibition, stronger effect = higher value; at 50.0 µM unless noted. A digest of the protocol: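 Relative growth inhibition (compound vs vehicle) was measured in yeast with a defined repair-gene alteration.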
Test [2] is described as follows: NCI Yeast Anticancer Drug Screen. Data for the mec2-1 strain (AID 157). To be noted: S. cerevisiae mec2-1 strain, stronger effect = higher value; at 50.0 µM unless noted. A digest of the protocol:
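Each compound was tested on mec2-1 yeast, a strain altered in DNA damage repair or cell cycle control. Growth inhibition is reported relative to vehicle.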

Test [3] in a line: NCI Yeast Anticancer Drug Screen. Data for the sgs1 mgt1 strain (AID 161).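 Further: 0% = growth of cultures given vehicle only.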 To be noted: S. cerevisiae sgs1 mgt1 strain, stronger effect = higher value; at 50.0 µM unless noted. A digest of the protocol: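 Mutant yeast exposed to compound; growth scored against vehicle-only wells.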
A short description of test [4]: NCI Yeast Anticancer Drug Screen. Data for the cln2 rad14 strain (AID 165).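 Further: 0% = growth equal to vehicle treated cultures.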 To be noted: S. cerevisiae cln2 rad14 strain, stronger effect = higher value; at 50.0 µM unless noted. A digest of the protocol:
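Test compounds were added to cln2 rad14 yeast cultures; inhibition of growth was then determined by comparison with vehicle treatment.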

Test [5] in a line: NCI Yeast Anticancer Drug Screen. Data for the bub3 strain (AID 167). To be noted: S. cerevisiae bub3 mutant strain, stronger effect = higher value; at 50.0 µM unless noted. A digest of the protocol:
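Screening used yeast with an engineered genetic alteration affecting cell cycle control. Compound-exposed cultures were compared with vehicle cultures, and reduced growth was taken as inhibition.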

A short description of test [6]: NCI Yeast Anticancer Drug Screen. Data for the mlh1 rad18 strain (AID 175). Conditions: S. cerevisiae mlh1 rad18 strain growth inhibition, stronger effect = higher value; at 50.0 µM unless noted. A digest of the protocol:
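Inhibition values reflect reduced growth of mutant yeast versus vehicle-treated controls following compound exposure; the mutations affect DNA damage repair.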

Molecules are shown by their SMILES. Values joined by “and” are separate entries in the source; they are usually repeats but may differ in a detail not shown here. Identical values can stand only once. The panel holds about 79,000 compounds, 15% with a hit somewhere; the sample as a whole holds those more often. Values without a mark were called inactive. Active and inactive are the calls of the source. No stated cut-off is given here; in the data, active means growth inhibition above about 70%; inactive means the rest.

With `CC(C)CCOC=O`, the growth inhibition in test [1] is 38.1%; in test [2], 28.4%; in test [3], 22.8%; in test [4], 21.6%; in test [5] it was 24.9%; in test [6] it was 30.5%.
Take `CC12CC(=O)OC1(C)C1CCC2C1` (stereo not given): the growth inhibition in test [1] was 9.25%; in test [2] it was 10.3%; in test [3], -5.25%; in test [4], -10.7%; in test [5], -10.2%; in test [6], 9.05%.
For `O=C1c2ccccc2-c2c1c1ccccc1c(=O)n2-c1ccccc1`, the growth inhibition was -1.7% in test [1]; -26.1% in test [2]; 6% in test [3]; -5.85% in test [4]; -13.6% in test [5]; -51.6% in test [6].
`Cc1ccc(Nc2nc(N)nc3c2ncn3C2OC(CO)C(O)C2O)cc1` (stereo not given): the growth inhibition in test [1] is 25.8%; in test [2], 2.6%; in test [3] it was 7.85%; in test [4] it was -3.75%; in test [5], 18.6%; in test [6], 7.35%.
With `CC1(C)CCC(CC(=O)O)(CC(=O)O)CC1`, the growth inhibition is -5.25% in test [1]; 8.8% in test [2]; -1.7% in test [3]; -17.3% in test [4]; -2.9% in test [5]; 11.4% in test [6].
For the molecule `CCSC1C(O)C(CO)OC1n1cnc2c(=S)nc[nH]c21` (stereo not given), the growth inhibition in test [1] is -3.65%; in test [2] it was -28.7%; in test [3], -2%; in test [4], 2.6%; in test [5], 5%; in test [6], 0.2%.
In the case of `CCOC(=O)c1cc(C)ncc1N`, the growth inhibition in test [1] was 9.85%; in test [2] it was 7.4%; in test [3] it was -7.1%; in test [4], 13.2%; in test [5] it was -0.95%; in test [6], 3.3%.
With `O=c1c(O)c(-c2cc(O)c(O)c(O)c2)oc2cc(O)cc(O)c12`, the growth inhibition in test [1] was 13.7%; in test [2] it was -21.1%; in test [3], 7.55%; in test [4] it was 1.1%; in test [5], 14.5%; in test [6] it was -8.55%.
As to `CC1CC(C)OC(c2ccccc2Cl)O1` (stereo not given), the growth inhibition in test [1] is 24.6%; in test [2], 12.4%; in test [3], 6.3%; in test [4], -8.1%; in test [5] it was 12.7%; in test [6], 25%.
On to `CN(C)CCC(C#N)c1ccccc1` (stereo not given), for which the growth inhibition in test [1] is -18.6%; in test [2] it was -15.6%; in test [3] it was -2.7%; in test [4], -26.4%; in test [5] it was -3.8%; in test [6], -5.55%.
With `Cc1ncc(C(N)=S)c(N)n1`, the growth inhibition was 9.95% in test [1]; -0.05% in test [2]; -0.15% in test [3]; -47.4% in test [4]; -8.55% in test [5]; 14.3% in test [6].
With `C(#Cc1ccccc1)CC#Cc1ccccc1`, the growth inhibition in test [1] was 5.4%; in test [2], 10.2%; in test [3], -11.7%; in test [4], -0.3%; in test [5], -11.2%; in test [6], 3.05%.
Consider `C=C(NC(=O)C(=C)NC(=O)c1csc(C2=NC3c4csc(n4)C4NC(=O)c5csc(n5)C(C(C)(O)C(C)O)NC(=O)C5CSC(=N5)/C(=C/C)NC(=O)C(C(C)O)NC(=O)c5csc(n5)C3(CC2)NC(=O)C(C)NC(=O)C(=C)NC(=O)C(C)NC(=O)C(C(C)CC)NC2C=Cc3c(C(C)O)cc(nc3C2O)C(=O)OC4C)n1)C(N)=O` (stereo not given), for which the growth inhibition was 11.9% and 15.1% in test [1]; 10.8% and -10.4% in test [2]; 13.8% and 18.1% in test [3]; 29.5% and 23.2% in test [4]; 34.2% and 32.5% in test [5]; 13.2% and 36.2% in test [6].
For the molecule `CCCCCC[N+](C)(C)C`, the growth inhibition in test [1] was 28%; in test [2] it was -16.3%; in test [3] it was 2.7%; in test [4], 6.75%; in test [5], 31.3%; in test [6] it was 16.2%.
For `CCCCc1cc(C(=O)OC/C(C)=N/NC(N)=O)c2ccccc2n1`, the growth inhibition was -6.7% in test [1]; 25.8% in test [2]; 18.9% in test [3]; -27.6% in test [4]; 35.8% in test [5]; 9.45% in test [6].
For the molecule `CCCCCCCCCCCCCCCCCCc1ccc(O)cc1O`, the growth inhibition was -2.05% in test [1]; -2.05% in test [2]; -15.9% in test [3]; 12.6% in test [4]; 1.75% in test [5]; -5.2% in test [6].
Turning to `CC(=O)NC1C(OCc2ccccc2)OC(CO)C(O)C1OC(C)C(=O)N[C@@H](C)C(=O)N[C@H](CCC(=O)OCCNc1c2ccccc2nc2cccc([N+](=O)[O-])c12)C(N)=O` (stereo not given in full), the growth inhibition in test [1] was 87.2% (active); in test [2], 90.8% (active); in test [3], 90.4% (active); in test [4], 90.5% (active); in test [5], 88.7% (active); in test [6], 86.8% (active).
Take `Cc1ccc(OCC(=O)O)c(Cl)c1`: the growth inhibition in test [1] is -1.9%; in test [2] it was -1.9%; in test [3], 0.65%; in test [4], -22.4%; in test [5], 17.4%; in test [6], 2.3%.
In the case of `COc1cccc(/C=C/c2ccnnc2)c1`, the growth inhibition in test [1] was 4.3%; in test [2] it was -2.8%; in test [3] it was -7.55%; in test [4] it was -7.65%; in test [5], 16.9%; in test [6], -3.85%.
On to `CCCOC(=O)c1cccnc1`, for which the growth inhibition in test [1] is -13.2%; in test [2], -29.6%; in test [3], -14.7%; in test [4], 0.7%; in test [5] it was -6.75%; in test [6] it was -8.65%.
